MCF10A rerep: A quantitative high throughput screen for small molecules that induce DNA re-replication in MCF 10a normal breast cells; MCF 10A DNA re-replication, Hoechst nuclear intensity, 48 h; Potency, µM (titrated, usually from 46.1 µM), for inactives: at the highest dose activity, positive = re-replication, most hits filed as activators; 2.9% of 350,000 active; AID 624296, 2012; further: potency means the concentration at half of the fitted maximal effect; % of control where 0% means no effect; nearly all actives have a fitted effect of over 50% in size
RORgamma inh: qHTS for inhibitors of ROR gamma transcriptional activity | Nuclear receptor ROR-gamma (Mus musculus), P51450 | Drosophila S2 Gal4-RORgamma UAS-luciferase reporter, 20 h | Potency, µM (top dose mostly 53.6 µM), for inactives: at the highest dose activity change, negative = inhibition, actives largely listed as inhibitors | 5.4% of 310,000 active; further: potency means the concentration at half of the fitted maximal effect; on the % scale 0 is the no-effect control and ±100 the full control effect; nearly all actives have a fitted effect of over 60% in size
Target sequence (P51450 whole entry, looked up, the tested form may be a part): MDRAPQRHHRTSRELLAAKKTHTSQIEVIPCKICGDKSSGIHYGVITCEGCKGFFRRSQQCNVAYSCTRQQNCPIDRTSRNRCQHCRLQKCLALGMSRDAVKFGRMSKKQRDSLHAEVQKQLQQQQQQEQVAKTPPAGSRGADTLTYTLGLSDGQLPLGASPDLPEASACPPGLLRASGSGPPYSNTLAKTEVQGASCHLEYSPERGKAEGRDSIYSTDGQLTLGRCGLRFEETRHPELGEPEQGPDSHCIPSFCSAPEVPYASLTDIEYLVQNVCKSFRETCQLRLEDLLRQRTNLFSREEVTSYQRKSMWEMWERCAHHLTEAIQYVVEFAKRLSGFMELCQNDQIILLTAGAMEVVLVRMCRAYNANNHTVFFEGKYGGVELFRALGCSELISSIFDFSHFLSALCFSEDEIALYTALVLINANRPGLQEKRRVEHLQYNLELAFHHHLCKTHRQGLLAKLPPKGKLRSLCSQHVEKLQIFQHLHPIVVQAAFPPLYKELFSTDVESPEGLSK
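Using a luciferase readout, inhibitors were identified by reduced reporter activity in Drosophila cells coexpressing a copper-inducible Gal4–ROR gamma fusion and UAS-driven Photinus luciferase, incubated 20 hr after 700 uM copper sulfate.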
BCR signal inh: qHTS Assay to Find Inhibitors of Chronic Active B-Cell Receptor Signaling. ABC-DLBCL IkBa-CBG/CBR reporter, luminescence ratio, 4 h. Potency, µM (highest dose often 46.1 µM), for inactives: top-dose activity change, negative = inhibition, actives largely listed as inhibitors. 0.05% of 340,000 active. AID 493014, 2011; active means well fitted inhibition curve with a large enough effect in the signal ratio, with a control signal flat, not every such curve was filed as active; inconclusive means small, poorly fitted or top-dose-only effect, or effect the other way, or a change in a side signal; the % refers to the signal ratio;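 further: potency means the concentration at half of the fitted maximal effect; plate controls were basal doxycycline-induced cells for no effect and cells given 10 µM MG132 for full effect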
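Cell line TMD8 (human ABC DLBCL), stably expressing tet-inducible CBG68-IkBa fusion and CBR; IMDM/0.5% FBS; cpd up to 46 uM; dox induction, 4 h, 37C/5% CO2; dual luminescence; green/red ratio; MG132 control.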
SW480 rerep: A quantitative high throughput screen for small molecules that induce DNA re-replication in SW480 colon adenocarcinoma cells; SW480 DNA re-replication, Hoechst DNA content imaging, 48 h; Potency, µM (series often up to 46.1 µM), inactives show top-dose re-replication activation, actives largely listed as activators; 1.8% of 340,000 active; AID 624297, 2012; further: potency means the concentration at half of the fitted maximal effect; % of control where 0% means no effect; nearly all actives have a fitted effect of over 55% in size
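Per well, 250 cells were exposed to pinned compound for 48 hr. Nuclear DNA was visualised with Hoechst (40 min, 37 C) and total object intensity recorded by fluorescence scanning.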
Gal4-VP16 FLuc: VP16 counterscreen qHTS for inhibitors of ROR gamma transcriptional activity; Drosophila S2 Gal4-VP16 UAS-luciferase, luminescence, 20 h; Potency, µM (doses to about 53.6 µM), for inactives: top-dose activity, negative = inhibition, most hits filed as inhibitors; 3.5% of 310,000 active;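 further: Gal4-VP16 expression switched on by copper sulfate through the metallothionein promoter; potency means the concentration at half of the fitted maximal effect; on the % scale 0 is the no-effect control and ±100 the full control effect; nearly all actives have a fitted effect of over 50% in size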
Giardia kill: Small Molecules that selectively kill Giardia lamblia: qHTS; Giardia lamblia trophozoite viability; activity change, % at 7.66 µM, hits read low; 0.15% of 340,000 active; AID 540267, 2011; in the data active means activity change below about -80%; inconclusive means between about -30% and that limit;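 further: parasites exposed to compound for two days anaerobically before the ATP read; on the % scale 0 is the no-effect control and ±100 the full control effect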
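Trophozoite viability was measured as ATP-dependent luminescence, read 15-30 min after reagent addition. Before that, parasites at 100 cells/well were exposed to compounds for 48 h, anaerobically, at 37 deg C.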
Active calls of the source: *; ? = inconclusive; nt = not tested or not shown; ! = not confirmed by another sample; [ ] = remark or other dose. Compounds with a hit are over-represented: about 8.3% of the library has one in this group of screens. Unless noted, the call rests on the fitted dose curve; in most records, active means well fitted curve in the direction sought with a large enough effect; inconclusive means small, poorly fitted or top-dose-only effect, or another doubt; inactive means no such curve, though single readings can be large; an effect the other way counts as inactive or inconclusive.

SMILES	MCF10A rerep	RORgamma inh	BCR signal inh	SW480 rerep	Gal4-VP16 FLuc	Giardia kill
COc1c(C)cc(C(=O)C2CCCN(Cc3cccc(O)c3)C2)cc1C (stereo not given)	6.5µM*	-1%	-2%	-16%	2%	5
CC1[C@H]2Cc3ccc(O)cc3[C@]1(C)CCN2CCc1ccccc1 (stereo not given in full)	-3%	nt	2%	1µM*	nt	-1
CC(=O)c1cnc(-c2cccc(Cl)c2)s1	2.1µM*	7%	?	-38%	26%	-5
COc1cc(-c2nc3ccc4ccccc4c3c3c2CCC3)cc(OC)c1OC	16%	5.6µM*	?	1%	22µM*	-1
c1ccc([Se]c2c(-c3ccccc3)[se]c3ccccc23)cc1	nt	33%	nt	nt	14%	nt
CNc1ccc2oc(C[C@H]3O[C@]4(CC[C@H]3C)O[C@H]([C@H](C)C(=O)c3ccc[nH]3)[C@H](C)C[C@H]4C)nc2c1C(=O)O	nt	?	nt	nt	-62%	nt
CCN1C(=O)C(=C2C=C(C)N(Cc3ccco3)C(C)=C2)C(=O)N(CC)C1=S	13µM*	?	5%	?	-14%	-12
CCNCC	nt	6%	nt	nt	-4%	nt
COc1cc2nc(CN3CC=C(c4ccccc4)CC3)[nH]c(=O)c2cc1OC	2.9µM*	nt	nt	?	nt	1
CC(C)=CCCC1(C)C=Cc2c(O)c3c(c(CC=C(C)C)c2O1)OC12C(=CC4CC1C(C)(C)OC2(C/C=C(/C)C(=O)O)C4=O)C3=O (stereo not given)	nt	3.2µM*	nt	nt	5µM*	nt
CC(C)C#N	nt	3%	nt	nt	4%	nt
COc1ccc(Cl)cc1NC(=O)CSc1ncnc2c1oc1ccccc12	0%	18%	3%	-154%	-2%	-12
CN(C)c1ccc(/C=C2\C(=O)NC(=O)N(CCc3ccc(F)cc3)C2=O)cc1	?	7%	0%	3%	-1%	-15
C[C@@H]1O[C@@H](O[C@H]2CC[C@@H](O[C@H]3[C@H](O)C[C@H](c4ccc5c(c4O)C(=O)C4=C(C5=O)[C@@]5(O)C(=O)C[C@](C)(O[C@H]6CC[C@H](O[C@H]7C=CC(=O)[C@H](C)O7)[C@H](C)O6)C[C@@]5(O)C=C4)O[C@@H]3C)O[C@H]2C)C=CC1=O	nt	0.5µM*	nt	nt	-10%	nt
Cc1cccc(CN2CCCC(C(=O)c3cccc(OC(C)C)c3)C2)n1 (stereo not given)	20%	2.2µM*	0%	?	16µM*	21
COC12C(COC(N)=O)C3=C(C(=O)C(C)=C(N)C3=O)N1CC1C2N1C (stereo not given)	-17%	-35%	?	?	-14%	?
NC(N)=Nc1ccc2[nH]c3c(c2c1)C[C@@]1(O)[C@H]2Cc4ccc(O)c5c4[C@@]1(CCN2CC1CC1)[C@H]3O5	?	nt	23µM*	?	nt	-14
CCN(CC)c1ccc(/C=C/[N+](=O)[O-])cc1	?	8.9µM*	-11%	?	-73%	-15
Brc1ccccc1Cn1c(-c2cncs2)nc2ccccc21	21%	6.3µM*	23%	16%	-8%	-3
O=C(N/N=C/c1c(O)n(Cc2ccco2)c(=O)[nH]c1=O)c1ccccc1	-6%	?	?	-21%	-6%	28
C1=CC2C3C=CC(C3)C2C1 (stereo not given)	-11%	-12%	-2%	?	1%	-13
CCC12CN3CCN(CC(C3)/C1=N/NC(=O)c1ccncc1)C2	14%	-4%	-20%	?	15%	12
c1ccc2c(c1)[IH]c1ccccc1-2	-13%	nt	nt	?	nt	-98*
COc1ccc(C2=NCC(=S)Nc3ccc(Cl)cc32)cc1Cl	11%	2.8µM*	-3%	-8%	8.9µM*	12
CCOC(=O)c1cccc(NS(=O)(=O)c2ccc(NC(C)=O)cc2)c1	1%	?	5%	-1%	5µM*	-3
SMILES	MCF10A rerep	RORgamma inh	BCR signal inh	SW480 rerep	Gal4-VP16 FLuc	Giardia kill
CN1C2C(Br)CCCCN2c2ccc(F)cc2S1(=O)=O (stereo not given)	17%	39%	?	-7%	-6%	-4
CC1CCN(C(=O)c2ncn(C)c2C(=O)N2CCC(C)CC2)CC1	5%	nt	3%	-5%	nt	7
C[C@@H]1O[C@@H](O[C@H]2C[C@@H](O)[C@]3(CO)[C@H]4[C@H](O)C[C@]5(C)[C@@H](C6COC(=O)C6)CC[C@]5(O)[C@@H]4CC[C@]3(O)C2)[C@H](O)[C@H](O)[C@H]1O (stereo not given in full)	?	-7%	?	5.2µM*	-4%	3
CCCCCCCCCCCCCCCC[n+]1ccccc1	?	?	nt	5%	16µM*	-13
c1cc2cc(c1)C[n+]1ccc(c3ccccc31)NCc1ccc(cc1)CNc1cc[n+](c3ccccc13)C2	nt	0%	nt	nt	-19%	nt
Oc1ccc2c3c1O[C@H]1c4[nH]c5c(c4C[C@@]4(O)[C@@H](C2)N(CC2CC2)CC[C@]314)C[C@]1(O)[C@H]2Cc3ccc(O)c4c3[C@@]1(CCN2CC1CC1)[C@@H]5O4	nt	29%	nt	nt	-4%	nt
CC[C@]1(C2=NCCN2)Cc2ccccc2O1	nt	14%	nt	nt	-9%	nt
COC1CC(OC2CCC3(C)C(CCC4C3CCC3(C)C(C5=CC(=O)OC5)C(OC(C)=O)CC43O)C2)OC(C)C1OC1OC(COC2OC(CO)C(O)C(O)C2O)C(O)C(O)C1O (stereo not given)	nt	0%	?	nt	-17%	nt
COC(=O)C(O)(c1ccc(NC(=S)NC(=O)c2ccc(Cl)cc2Cl)c(C)c1)C(F)(F)F (stereo not given)	?	8.9µM*	?	17%	?	-2
ClCBr	nt	-18%	nt	nt	-13%	nt
CC(=O)c1ccc(NC(=O)CSc2nc(=O)cc(N)n2-c2ccccc2)cc1	-20%	5%	-5%	62%[1.84 µM]	-2%	2
c1ccc(P(c2ccccc2)c2ccccc2)cc1	nt	-22%	nt	nt	-11%	nt
